# Results: the supplement of paper PMC6555819
# Legend:
# Assay in all cases: PBM binding z-score (relative to random genomic background probes); higher = stronger binding; sequences stand for … in GC…GCGATTGACAGCGTAGAATGAAGG
# [1] = test system: FXR:RXRa (NR concentration 270 nM, RXRa partner concentration 90 nM)
# Method in brief: (§1)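 Random background probes are the reference for binding z-scores. These scores derive from regression-normalized fluorescence on custom Agilent 4×180K protein-binding microarrays incubated 1 h with ligand-free nuclear receptor dimers. Binding was detected with antibodies against each partner (one per run).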
# [2] = test system: LXRa:RXRa (NR concentration 270 nM, RXRa partner concentration 90 nM)
# Method in brief: as §1
# [3] = test system: LXRa homodimer (NR concentration 270 nM)
# Method in brief: as §1
# [4] = test system: LXRb:RXRa (NR concentration 270 nM, RXRa partner concentration 90 nM)
# Method in brief: as §1
# [5] = test system: LXRb homodimer (NR concentration 270 nM)
# Method in brief: as §1
# [6] = test system: PPARa:RXRa (NR concentration 270 nM, RXRa partner concentration 90 nM)
# Method in brief: as §1
# [7] = test system: PPARg:RXRa (NR concentration 180 nM, RXRa partner concentration 90 nM)
# Method in brief: as §1
# [8] = test system: PPARg:RXRa 270nM:90nM, anti-RXR (NR concentration 270 nM, RXRa partner concentration 90 nM)
# Method in brief: as §1
# [9] = test system: PPARg:RXRa 30nM:10nM, anti-RXR (NR concentration 30 nM, RXRa partner concentration 10 nM)
# Method in brief: as §1
# [10] = test system: PPARg:RXRa 90nM:30nM, anti-RXR (NR concentration 90 nM, RXRa partner concentration 30 nM)
# Method in brief: as §1
# [11] = test system: PPARg:RXRa DBDmut IVT, anti-RXR (DBD mutation: RXRa K156A/R161A, NR concentration 270 nM, RXRa partner concentration 90 nM)
# Method in brief: as §1
# [12] = test system: PPARg:RXRa IVT, anti-PPARg (NR concentration 270 nM, RXRa partner concentration 90 nM)
# Method in brief: as §1
# [13] = test system: PPARg DBDmut:RXRa IVT, anti-PPARg (DBD mutation: PPARg1 K132A/R137A, NR concentration 270 nM, RXRa partner concentration 90 nM)
# Method in brief: as §1
# [14] = test system: PPARg DBDmut IVT, anti-PPARg (DBD mutation: PPARg1 K132A/R137A, NR concentration 270 nM)
# Method in brief: as §1
# [15] = test system: PPARg homodimer (NR concentration 180 nM)
# Method in brief: as §1
# [16] = test system: PXR:RXRa (NR concentration 270 nM, RXRa partner concentration 90 nM)
# Method in brief: as §1
# [17] = test system: PXR homodimer (NR concentration 270 nM)
# Method in brief: as §1
# [18] = test system: RARa:RXR (NR concentration 270 nM, RXRa partner concentration 90 nM)
# Method in brief: as §1
# [19] = test system: RARa homodimer (NR concentration 270 nM)
# Method in brief: as §1
# [20] = test system: RARb:RXRa (NR concentration 270 nM, RXRa partner concentration 90 nM)
# Method in brief: as §1
Sequence,PBM binding z-score [1],PBM binding z-score [2],PBM binding z-score [3],PBM binding z-score [4],PBM binding z-score [5],PBM binding z-score [6],PBM binding z-score [7],PBM binding z-score [8],PBM binding z-score [9],PBM binding z-score [10],PBM binding z-score [11],PBM binding z-score [12],PBM binding z-score [13],PBM binding z-score [14],PBM binding z-score [15],PBM binding z-score [16],PBM binding z-score [17],PBM binding z-score [18],PBM binding z-score [19],PBM binding z-score [20]
GCGACTGGGGCATCAGCAGGTTACCAAAACTTAA,-0.46,-0.0944,-0.294,0.621,-0.676,1.34,0.564,0.743,-0.555,-0.000266,3.95,3.39,-1.31,-0.989,0.651,-0.0279,-0.564,0.57,-0.274,0.893
CGTCCCAGGTCATAGGAGGTCAGTGAAGACAGAT,5.9,6.34,4.26,5.07,0.872,4.83,3.87,4.13,1.16,2.74,1.76,3.65,0.856,0.281,3.83,6.15,2.57,4.89,2.28,4.5
TAGCCTAGGTCATGGGCCAGTAGACCACGCGAAC,4.96,3.57,0.0345,2.2,-0.335,4.38,4.13,3.94,1.03,3.07,1.37,3.63,0.0866,0.107,0.936,1.5,-0.436,2.64,-0.0215,3.92
AGAATGAGGTTACCAAAGATCAGGAAAACGCTTG,1.7,6.01,-0.322,3.66,-0.00832,3.51,2.7,2.54,0.962,2.01,4.01,3.35,0.931,0.626,0.925,1.57,-0.0296,2.1,0.339,1.95
CCTTACGGGTCACGAGGTTATGGCACGACGAGCG,6.57,4.39,0.195,3.8,0.148,5.94,7.08,6.31,3.46,5.31,3.69,5.37,1.26,0.892,2.01,4.16,0.0957,5.67,0.689,4.51
GCATATAGGTAATGCAAGGTGAAAGTCCGATTGT,0.366,1.83,-0.0493,0.568,-0.489,1.74,1.05,1.15,0.286,0.74,4.12,3.49,0.246,0.658,0.642,0.573,0.208,1.73,0.262,0.407
AATACAGGGTCACTAGGCCAGAATAGGTACGAAT,6.2,5.06,1.04,4.11,1.02,5.95,7.89,6.5,2.7,5.33,3.44,5.78,1.66,1.79,2.05,3.16,0.787,4.21,1.45,4.27
ATATGTAGGTTAGCTAGGGTCATTCAGACTAGGC,4.45,5.22,1.89,3.59,0.624,4.36,4.65,4.41,2.3,3.61,6.58,6.18,2.95,1.89,3.4,5.64,2.1,4.85,1.52,2.71
TCATATAGGTAATACAGGTAAAAGTCGGCATCTA,1.15,1.13,0.377,0.915,0.455,1.48,1.61,2.58,4.14,3.49,4.07,2.77,1.1,1.94,1.08,0.705,0.364,0.922,1.47,0.572
GCTGCTAGGTCAACTGATGGTCAGCAAAAGCTCG,4.32,3.25,0.157,2.12,0.113,3.81,2.95,3.41,0.384,2.37,4.86,3.95,-0.344,0.121,1.67,1.68,-0.304,2.93,0.266,4.52
CCTAGCGGGCCAATCTGGGTCACTCAAGGCTTGA,0.251,0.915,-0.728,0.534,-1.32,2.88,1.65,1.99,-0.227,1.17,3.83,4.82,-0.426,-0.554,0.532,0.83,-0.579,1.49,-0.347,1.45
TCGAGTAGGTTAGTCTGGGCATTCAGCCAACATA,-0.238,-0.131,-0.19,-0.216,-1.35,0.169,-0.258,0.528,0.844,0.781,1.92,1.79,-0.593,-0.623,-0.00252,-0.302,-0.724,-0.271,-0.668,-0.185
TCATAGAGGTAAAAGGTGAAAGTCGGTGTGGTAA,1.97,1.96,-0.0856,2.03,-0.828,4.69,6.33,6.66,5.72,7.33,2.72,3.24,0.0344,-0.0644,0.851,2.07,-0.248,3.86,0.918,2.07
CGTCCAAGGTCCGCAGGTCAGTGAAAGCGACGTG,-0.0411,-0.153,-0.475,-0.0275,-1.05,0.735,-0.507,0.0239,-0.651,-0.568,0.12,-0.306,-1.07,-1.27,-0.166,0.139,-0.304,0.547,-0.545,1.89
AGAACGAGCGCACGCTGAGTTGATAGCAGAGTAG,-0.57,-0.901,-0.709,-1.02,-1.26,-1.16,0.302,-0.706,-0.622,-0.45,-0.589,-0.892,-0.82,-1.39,-1.63,-0.74,-0.523,-0.952,-1.05,-1.05
CCTAGTTGGTCAGGAGGTCACACATCGGATATGA,3.47,3.35,2.05,3.2,0.972,4.03,3.29,3.64,1.24,2.91,1.56,3.61,1.34,0.678,3.07,4.1,1.36,4.37,1.58,3.71
TCTCGGAGGACACGGAAGGTCAGAGCTCGACATC,2.08,1.8,1.19,1.33,-0.694,2.04,0.365,1.4,2.23,1.53,1.04,1.13,-0.462,-0.403,1.27,2.53,0.114,2.45,-0.138,3.44
CCTCGGAGGACAGAAGGTCAGAGCCGTCCGCTTT,1.62,1.72,0.422,1.2,-0.824,1.93,-0.186,0.948,-0.897,0.277,0.172,-0.13,-1.85,-1.98,1.7,1.78,-0.366,2.37,0.4,3.24
CGTCCAAGGTCATAGGAGGTCAGCGAAGACAGAT,7.87,7.84,5.46,6.23,1.15,6.44,6.36,5.99,2.57,4.9,3.34,4.77,0.336,-0.611,4.47,7.04,3.83,6.41,2.5,5.66
TAGCCTAGGTCATTCAGGGGCCAGTTTAGAAAGC,4.19,3.81,1,3.32,0.887,3.8,1.98,2.15,0.497,1.59,1.47,2.77,0.115,0.428,0.877,2.37,-0.0546,3.52,-0.367,3.61
TCTATTAGTTGAAGTGCAACCGACGAGTCCGTTT,0.802,0.953,0.178,0.755,0.464,1.02,-0.119,2.15,3.77,2.88,2.28,0.306,0.956,1,0.829,0.982,1.24,0.832,0.781,0.825
TTACCAAGGTGTAGGTCGTTGATCCCTCTGTAGA,0.674,1.15,0.0593,0.801,-0.638,0.814,-0.0136,1.68,0.61,1.52,-0.191,0.759,-0.595,0.0644,0.0452,0.444,-0.501,0.688,-0.329,0.379
TCTTGTAGATCAGCAGGTTAAGGAAGCTGGCCAA,0.249,0.362,-0.204,0.224,-0.678,0.814,-0.515,1.47,2.53,2.02,1.63,0.577,-1.02,-0.0477,-0.0347,0.121,-0.363,0.277,-0.25,0.316
CGTCAAAGTTGAAGGTAACGTAACAGAAAGCAGC,-0.11,-0.00279,-0.157,0.207,-0.458,1.02,0.813,1.01,0.188,0.76,0.274,0.441,0.243,0.266,0.228,0.242,-0.121,0.656,0.1,1.64
TCATATAGGTACATGCTAGGTGAAAGTCCGATCT,0.846,1.11,0.242,0.622,0.134,1.15,0.699,2.04,3.56,2.99,2.58,1.73,0.847,1.54,0.444,0.528,0.248,0.868,0.997,0.432
CCTCGGAGGACAGAAGATCAGAGCTGTCCGCTTT,-0.222,-0.485,-0.602,-0.91,-1.2,-0.456,-0.0907,-0.214,-0.616,-0.38,-0.304,-0.633,-2.13,-1.48,-0.0483,-0.636,-0.786,-0.512,-0.276,0.386
TAGCCTTGGTCATGGGCCAGTATACCACGCGAAC,-0.772,-0.685,-0.571,-0.54,-1.16,-0.311,0.351,-0.0225,-0.592,-0.107,-1.28,0.113,-0.568,-0.717,-0.713,-0.329,-0.952,-0.342,-1.21,0.734
CGAACTAGGTCATTGACAAGACAGTGAATAGTAA,3.79,2.42,0.115,2.04,-0.0491,4.5,7.38,6.17,3.72,5.54,8.29,8.45,3.1,1.15,0.882,1.26,0.00701,1.79,0.336,3.61
AATACAGGGTCACTAGGCGAGAGTAGGTACGAAT,6.08,4.92,1.02,3.94,1.26,5.66,7.02,6.14,2.65,4.89,3.92,5.14,1.72,0.921,2.09,3.16,0.858,4.27,1.4,4.29
